Experimental data reported in PubChem BioAssay (NCI).
This is part of a sample that, as a whole, favours compounds with a hit. Of some 83,000 tested, about 20% had one in any assay.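 Interpretation: 100, growth as untreated; towards 0, rising growth inhibition; 0, no net growth; 0 to -100, cell death. Compounds scoring below 10 were considered active.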 Activity calls are given as the source filed them.

Experiments:
Assay in all cases: NCI-60 one-dose screen, 48 h (100 = growth as untreated, 0 = no growth, -100 = all killed)
Conditions in all cases: 10 µM unless noted
HCT-15 colon = system: HCT-15 colon
HT29 colon = system: HT29 colon
SNB-75 CNS = system: SNB-75 CNS
SNB-19 CNS = system: SNB-19 CNS
U251 CNS = system: U251 CNS
UACC-62 melanoma = system: UACC-62 melanoma
LOX IMVI melanoma = system: LOX IMVI melanoma
SK-MEL-28 melanoma = system: SK-MEL-28 melanoma
SK-MEL-2 melanoma = system: SK-MEL-2 melanoma
EKVX NSCLC = system: EKVX NSCLC
SN12C renal = system: SN12C renal
UO-31 renal = system: UO-31 renal
ACHN renal = system: ACHN renal
CAKI-1 renal = system: CAKI-1 renal
CCRF-CEM leukemia = system: CCRF-CEM leukemia
MOLT-4 leukemia = system: MOLT-4 leukemia
TK-10 renal = system: TK-10 renal
A498 renal = system: A498 renal
PC-3 prostate = system: PC-3 prostate
SK-MEL-5 melanoma = system: SK-MEL-5 melanoma

Measured: growth

Cc1cc2nc(NC(=O)CN3CCN(CCN4C(=O)c5cccc6cccc(c56)C4=O)CC3)sc2cc1C
inactive: HCT-15 colon 81.1% | HT29 colon 51.8% | SNB-75 CNS 77.8% | SNB-19 CNS 75.3% | U251 CNS 73.2% | UACC-62 melanoma 83.8% | LOX IMVI melanoma 77.9% | SK-MEL-28 melanoma 106% | SK-MEL-2 melanoma 107% | EKVX NSCLC 82.1% | SN12C renal 72.9% | UO-31 renal 68% | ACHN renal 85.1% | CAKI-1 renal 88% | CCRF-CEM leukemia 71.5% | MOLT-4 leukemia 45%

COCCNc1ccc2c3c(cccc13)C(=O)N(CCN(C)C)C2=O
active: UACC-62 melanoma 3.48% | SK-MEL-2 melanoma -12.6% | CAKI-1 renal -21.4% | CCRF-CEM leukemia 8.36% | MOLT-4 leukemia -6.43%
inactive: HCT-15 colon 20% | HT29 colon 10.4% | SNB-75 CNS 47.7% | SNB-19 CNS 22.4% | U251 CNS 28.1% | SK-MEL-28 melanoma 37.5% | EKVX NSCLC 22.5% | SN12C renal 24.7% | UO-31 renal 10.6% | TK-10 renal 20.5% | ACHN renal 11.9% | A498 renal 26.5%

COc1ccc(-c2nnc(SCC(=O)c3ccc(Cl)cc3)o2)cc1
inactive: HCT-15 colon 104% | HT29 colon 96% | SNB-75 CNS 88.8% | SNB-19 CNS 101% | U251 CNS 99.8% | LOX IMVI melanoma 97.1% | SK-MEL-2 melanoma 104% | EKVX NSCLC 101% | UO-31 renal 99.8% | ACHN renal 102% | CAKI-1 renal 98.1% | A498 renal 100% | CCRF-CEM leukemia 114% | MOLT-4 leukemia 109%

COc1cc(CNc2oc(-c3ccccc3)c(-c3ccccc3)c2C#N)cc(CN2CCN(C)CC2)c1O
active: HCT-15 colon -55.9% | HT29 colon 5.27% | LOX IMVI melanoma -74.6% | SK-MEL-28 melanoma -38.4% | A498 renal -7.97% | MOLT-4 leukemia -13.7%
inactive: SNB-75 CNS 52.4% | SNB-19 CNS 83.3% | PC-3 prostate 57.6% | SK-MEL-5 melanoma 49.8% | UACC-62 melanoma 91.1% | SK-MEL-2 melanoma 82.4% | EKVX NSCLC 65.6% | SN12C renal 77.4% | UO-31 renal 51.5% | TK-10 renal 91.9% | ACHN renal 65.7% | CAKI-1 renal 66% | CCRF-CEM leukemia 45.6%

O=C(/C=C/c1ccccc1)c1ccc(O)c(CN2CCN(c3cc4c(cc3F)c(=O)c(C(=O)O)cn4C3CC3)CC2)c1
active: HT29 colon 5.56% | SNB-75 CNS -2.4% | SK-MEL-5 melanoma -42.1% | LOX IMVI melanoma 6.26% | SN12C renal 8.48% | A498 renal -18.4%
inactive: HCT-15 colon 16.9% | SNB-19 CNS 29.8% | PC-3 prostate 18.3% | UACC-62 melanoma 21.3% | SK-MEL-28 melanoma 46.5% | SK-MEL-2 melanoma 22.8% | EKVX NSCLC 43.3% | UO-31 renal 12.3% | TK-10 renal 62.7% | ACHN renal 14.4% | CAKI-1 renal 20.6% | CCRF-CEM leukemia 18.4% | MOLT-4 leukemia 35.8%

CN1CCN(Cc2ccc(NC(=O)c3cncc(C#Cc4cncn5ccnc45)c3)cc2C(F)(F)F)CC1
active: LOX IMVI melanoma 4.74%
inactive: HCT-15 colon 46.1% | HT29 colon 19.2% | SNB-75 CNS 123% | SNB-19 CNS 92.4% | U251 CNS 76.9% | UACC-62 melanoma 18.7% | SK-MEL-28 melanoma 30.3% | SK-MEL-2 melanoma 24.2% | EKVX NSCLC 86.6% | SN12C renal 31.3% | UO-31 renal 44% | TK-10 renal 94.2% | ACHN renal 37.8% | CAKI-1 renal 89.2% | CCRF-CEM leukemia 36% | MOLT-4 leukemia 82.9%

N#CCCN=Nc1c(O)[nH]c2ccc([N+](=O)[O-])cc12
inactive: HCT-15 colon 102% | HT29 colon 101% | SNB-75 CNS 70.5% | SNB-19 CNS 100% | PC-3 prostate 99.7% | SK-MEL-5 melanoma 99.2% | UACC-62 melanoma 93.2% | LOX IMVI melanoma 90.3% | SK-MEL-28 melanoma 112% | SK-MEL-2 melanoma 95.6% | EKVX NSCLC 91.3% | SN12C renal 98.7% | UO-31 renal 76.9% | TK-10 renal 108% | ACHN renal 96.3% | CAKI-1 renal 86.1% | A498 renal 94.3% | CCRF-CEM leukemia 103% | MOLT-4 leukemia 100%

Cc1ccc(NS(=O)(=O)c2ccc(-c3cnc(C4CC4)o3)cc2)cc1C
inactive: HCT-15 colon 19.5% | SNB-19 CNS 46.8% | PC-3 prostate 22.7% | UACC-62 melanoma 24.1% | LOX IMVI melanoma 39.4% | SK-MEL-28 melanoma 66% | SK-MEL-2 melanoma 38.5% | EKVX NSCLC 27% | SN12C renal 43.6% | UO-31 renal 38.5% | TK-10 renal 44% | ACHN renal 40.7% | CAKI-1 renal 27.2% | CCRF-CEM leukemia 23.5% | MOLT-4 leukemia 30.1%
active: HT29 colon -10.4% | SNB-75 CNS -7.43% | SK-MEL-5 melanoma -3.9% | A498 renal -15.8%

O=C(N=Nc1c(O)[nH]c2ccc(Br)cc12)c1cc(-c2ccccc2)on1
inactive: HCT-15 colon 103% | HT29 colon 97% | SNB-75 CNS 58.4% | SNB-19 CNS 102% | PC-3 prostate 100% | SK-MEL-5 melanoma 99.9% | UACC-62 melanoma 103% | LOX IMVI melanoma 94.8% | SK-MEL-28 melanoma 106% | SK-MEL-2 melanoma 95.6% | EKVX NSCLC 91.3% | SN12C renal 100% | UO-31 renal 90.5% | TK-10 renal 108% | ACHN renal 103% | CAKI-1 renal 88.7% | A498 renal 77.6% | CCRF-CEM leukemia 102% | MOLT-4 leukemia 100%

CCCCCCN(CCCCCC)CCC(O)c1ccc2ccccc2c1 (centres undefined)
inactive: HCT-15 colon 48.1% | HT29 colon 27.7% | SNB-75 CNS 68.2% | SNB-19 CNS 78.5% | U251 CNS 62.7% | UACC-62 melanoma 77.3% | SK-MEL-28 melanoma 88.1% | SK-MEL-2 melanoma 86.1% | EKVX NSCLC 71% | SN12C renal 58.6% | UO-31 renal 38.4% | TK-10 renal 72% | ACHN renal 68.7% | CAKI-1 renal 53% | A498 renal 48.3% | CCRF-CEM leukemia 41.8% | MOLT-4 leukemia 45.7%

O=c1nc2oc3ccc4ccccc4c3cc-2s1
inactive: HCT-15 colon 32.4% | HT29 colon 15.2% | SNB-19 CNS 31.9% | U251 CNS 12.5% | UACC-62 melanoma 37.6% | LOX IMVI melanoma 33.5% | SK-MEL-28 melanoma 56.7% | EKVX NSCLC 46.1% | SN12C renal 41.1% | UO-31 renal 46.9% | TK-10 renal 54.7% | ACHN renal 41% | CAKI-1 renal 22.1% | CCRF-CEM leukemia 13.7% | MOLT-4 leukemia 25.1%
active: SNB-75 CNS -16.1% | A498 renal -1.24%

CCCCCCN(CCCCCC)C(=N)c1ccnc2ccccc12
active: HT29 colon 8.96% | CCRF-CEM leukemia -4.39%
inactive: HCT-15 colon 65.9% | SNB-75 CNS 57.6% | SNB-19 CNS 84.1% | U251 CNS 63.9% | LOX IMVI melanoma 30% | SK-MEL-28 melanoma 88.4% | EKVX NSCLC 84.5% | SN12C renal 71.9% | UO-31 renal 36.5% | TK-10 renal 73.4% | ACHN renal 53.2% | A498 renal 37.2% | MOLT-4 leukemia 48.8%

CCCc1cc(=O)n2c(C(=O)Nc3ccc(F)cc3)c(C(=O)Nc3ccc(F)cc3)sc2n1
active: SNB-75 CNS -15.9% [30 µM]
inactive: HCT-15 colon 83% [30 µM] | HT29 colon 53.8% [30 µM] | SNB-19 CNS 48.4% [30 µM] | U251 CNS 41.6% [30 µM] | UACC-62 melanoma 84% [30 µM] | SK-MEL-28 melanoma 77.7% [30 µM] | SK-MEL-2 melanoma 70.7% [30 µM] | EKVX NSCLC 62.5% [30 µM] | SN12C renal 65.7% [30 µM] | UO-31 renal 19.3% [30 µM] | TK-10 renal 38.9% [30 µM] | ACHN renal 48.4% [30 µM] | CAKI-1 renal 44.3% [30 µM] | A498 renal 139% [30 µM] | CCRF-CEM leukemia 77.1% [30 µM] | MOLT-4 leukemia 97.9% [30 µM]

CN1CCN(c2ccc(Nc3c4ccccc4nc4ccccc34)cc2)CC1
inactive: HCT-15 colon 99.3% | HT29 colon 103% | SNB-75 CNS 96.8% | SNB-19 CNS 107% | U251 CNS 99.8% | UACC-62 melanoma 109% | SK-MEL-28 melanoma 109% | SK-MEL-2 melanoma 106% | SN12C renal 102% | UO-31 renal 97.5% | TK-10 renal 102% | ACHN renal 102% | CAKI-1 renal 107% | A498 renal 112% | CCRF-CEM leukemia 105% | MOLT-4 leukemia 97.5%

O=C(COc1ccc(/C=C2\COc3ccccc3C2=O)cc1)Nc1nccs1
active: CCRF-CEM leukemia 7.16%
inactive: HCT-15 colon 72.6% | HT29 colon 39.1% | SNB-75 CNS 84.6% | SNB-19 CNS 88.2% | U251 CNS 73% | UACC-62 melanoma 96.4% | SK-MEL-28 melanoma 86.5% | SK-MEL-2 melanoma 72.8% | EKVX NSCLC 102% | SN12C renal 114% | UO-31 renal 73.2% | TK-10 renal 88.7% | ACHN renal 94.1% | CAKI-1 renal 103% | MOLT-4 leukemia 22.5%

CCOc1ccc(C(C)=O)cc1NC(=O)c1cccc(-c2nnn(CC)n2)c1
inactive: HCT-15 colon 46.8% | SNB-19 CNS 36.5% | U251 CNS 22.1% | LOX IMVI melanoma 49.2% | EKVX NSCLC 54.5% | UO-31 renal 38.4% | TK-10 renal 64.4% | ACHN renal 50.8% | CAKI-1 renal 33.1% | CCRF-CEM leukemia 11.9% | MOLT-4 leukemia 27.8%
active: HT29 colon 7.72% | SNB-75 CNS 6.99% | SK-MEL-2 melanoma -5.73% | A498 renal -6.01%

Clc1ccc2nc3nc4ccc[nH]c4cc3c2c1
inactive: HCT-15 colon 69.3% | HT29 colon 83.8% | SNB-75 CNS 88.8% | SNB-19 CNS 89% | U251 CNS 82.8% | UACC-62 melanoma 80.4% | LOX IMVI melanoma 91.9% | SK-MEL-28 melanoma 111% | SK-MEL-2 melanoma 88.5% | EKVX NSCLC 68.2% | SN12C renal 90.8% | UO-31 renal 78.4% | ACHN renal 85.9% | A498 renal 109% | CCRF-CEM leukemia 71.4% | MOLT-4 leukemia 80.5%

CCN1CCN(c2nc(NCCNc3ccnc4cc(Cl)ccc34)c3ccccc3n2)CC1
active: HCT-15 colon 7.08% | HT29 colon -14.1% | U251 CNS -16.7% | UACC-62 melanoma -87.9% | LOX IMVI melanoma -62.9% | SK-MEL-28 melanoma -60.1% | SK-MEL-2 melanoma -71.4% | SN12C renal -5.71% | UO-31 renal -75.2% | TK-10 renal -19.4% | ACHN renal -25.7% | MOLT-4 leukemia 6.3%
inactive: SNB-75 CNS 44.7% | SNB-19 CNS 14.4% | EKVX NSCLC 53.3% | A498 renal 77.1%
